Laboratory results taken from PubChem BioAssay (NCATS).
“And” between values parts separate entries of the source, which are not always exact repeats. Identical values can stand only once. Inconclusive results are not listed. Values without a mark were called inactive. The source made the active and inactive calls. Calls come from the whole dose curve; as a rule, active = well fitted cell-killing curve with a large enough effect in the repeat runs; inconclusive = weak or mixed curves; inactive = flat fitted curve, though single readings scatter.

Assay: qHTS assay for small molecule agonists of the antioxidant response element (ARE) signaling pathway measured by Nrf2-dependant transcriptional activity - cell viability counter screen (AID 720653)
Details: ARE-bla HepG2 viability, CellTiter-Glo ATP luminescence, 16 h; max response: hits give low values
Excerpt: National Center for Advancing Translational Sciences [NCATS] NIH Chemical Genomics Center [NCGC] U.S. Environmental Protection Agency [EPA] National Institutes of Environmental Health Sciences [NIEHS] National Toxicology Program [NTP] Assay Overview: Oxidative stress has been implicated in the pathogenesis of a variety of diseases ranging from cancer to neurodegeneration. The antioxidant response element (ARE) signaling pathway plays an important role in the amelioration of oxidative stress. The CellSensor ARE-bla HepG2 cell line (Invitrogen) can be used for analyzing the Nrf2/antioxidant response signaling pathway. Nrf2 (NF-E2-related factor 2) and Nrf1 are transcription factors that bind to AREs and activate these genes. The CellSensor ARE-bla HepG2 cell line contains a beta-lactamase reporter gene under control of the Antioxidant Response Element (ARE) stably integrated into HepG2 cells. The activation of the report gene under culture conditions can be detected by fluorescence intensity. The cytotoxicity of the compounds against the ARE-bla HepG2 cell line was quantified by measuring the intracellular ATP content.
Assay Protocol Summary: ARE-bla HepG2 cells were dispensed at 2,000 cells/5 ul/well in 1536-well black wall/clear bottom plates using a Multidrop Combi (ThermoFisher Scientific, Waltham, MA) dispenser. After the assay plates were incubated at 37C/5% CO2 for 5 hrs, 23 nL of compounds dissolved in DMSO, positive controls or DMSO only was transferred to the assay plate by a pintool work station (Kalypsys, San Diego, CA). The plates were incubated at 37C/5% CO2 for 16 hrs. After 1 uL of LiveBLAzer B/G FRET substrate was added using a Flying Reagent Dispenser (FRD) (Aurora Discovery, San Diego, CA), the assay plates were incubated at room temperature for 2 hrs. The fluorescence intensity was measured by an Envision (PerkinElmer, Shelton, CT) plate reader. Cell viability using CellTiter Glo viability assay (Promega, Madison, WI) was also measured by adding 4 ul/well of CellTiter-Glo reagent into the same assay plate using a FRD. After 30 min incubation at room temperature, the luminescence intensity in the plates was measured using a ViewLux (PerkinElmer) plate reader.
% is set by controls: 0 for no effect and ±100 for the full control effect; potency is the fitted concentration of half-maximal effect.

Compound | max response | Potency
CCCCC(CC)CO[N+](=O)[O-] (stereo not given) | -12.3% | –
CC1=C(C(=O)Nc2ccccc2)S(=O)(=O)CCO1 | -1.32% | –
CCCCN(CC)C(=O)SCCC | -4.49% | –
Cn1c(-c2ccccc2)cc(-c2ccccc2)[n+]1C | -21.3% | –
CCN(CC)c1nc(C)cc(OP(=S)(OC)OC)n1 | -9.93% | –
CCc1cc(C)cc(CC)c1-c1c(OC(=O)C(C)(C)C)n2n(c1=O)CCOCC2 | 0.802% | –
CON(C)C(=O)Nc1ccc(Cl)c(Cl)c1 | -26.6% | –
C=CC(=O)OCCCCCC(C)C | 8.44% | –
OC(Cn1cncn1)(c1ccc(F)cc1)c1ccccc1F (stereo not given) | -4.37% | –
Nc1nc(N)nc(N)n1 | -2.99% | –
O=C=Nc1ccc(Cl)cc1 | -2.93% | –
O=C(Nc1ccccc1)Nc1ccnc(Cl)c1 | -3.22% | –
CC(C)CCCCCCOC(=O)c1ccccc1C(=O)OCCCCCCC(C)C | 0.428% | –
CCOP(=S)(OCC)Oc1cnc2ccccc2n1 | 3.82% | –
CC(C)(C)N(NC(=O)c1ccc(Cl)cc1)C(=O)c1ccccc1 | -5.92% | –
ClC1=C(Cl)C2(Cl)C3C(Cl)C(Cl)CC3C1(Cl)C2(Cl)Cl (stereo not given) | -13.1% | –
O=[N+]([O-])c1cc(C(F)(F)F)c(Cl)c([N+](=O)[O-])c1Nc1ncc(C(F)(F)F)cc1Cl | – | 35.5 µM (active)
CCOC(=O)Nc1cccc(OC(=O)Nc2ccccc2)c1 | -18.4% | –
O=P(O)(O)CCCl | -26.8% and 3.51% | –
COC(=O)c1ccccc1CS(=O)(=O)NC(=O)Nc1nc(OC)cc(OC)n1 | -5.06% | –

Compound | max response | Potency
N#CCNC(=O)c1cnccc1C(F)(F)F | -0.0757% | –
CC1(C)Cc2cccc(O)c2O1 | 7.61% | –
COc1cc(OC)nc(NC(=O)NS(=O)(=O)c2cc(NC=O)ccc2C(=O)N(C)C)n1 | 11% | –
Cc1ccn2nc(S(=O)(=O)Nc3c(F)cccc3F)nc2n1 | 14.2% | –
CCC[CH2][Sn]([CH2]CCC)([O]C(C)=O)[O]C(C)=O | -3.33% | –
N#CC(CCc1ccc(Cl)cc1)(Cn1cncn1)c1ccccc1 (stereo not given) | -21.6% | –
CCC(CC)Nc1c([N+](=O)[O-])cc(C)c(C)c1[N+](=O)[O-] | -7.95% | –
O=P(O)(O)CN(CP(=O)(O)O)CP(=O)(O)O | -0.727% | –
CCC(C)c1ccc(O)cc1 (stereo not given) | -2.59% | –
CCCC1COC(Cn2cncn2)(c2ccc(Cl)cc2Cl)O1 (stereo not given) | -18.4% and -18.3% | –
COc1cnc(OC)n2nc(NS(=O)(=O)c3c(OCC(F)F)cccc3C(F)(F)F)nc12 | -2.64% | –
CNC(=O)O/N=C(\SC)C(=O)N(C)C | -17.7% | –
O=C(O)C(F)(F)C(F)(F)C(F)(F)C(F)(F)C(F)(F)F | 3.24% | –
CCOP(=S)(OCC)SCSP(=S)(OCC)OCC | -0.915% | –
COP(=S)(OC)Oc1ccc([N+](=O)[O-])c(C)c1 | -3.17% | –
CC1CCCCC1NC(=O)Nc1ccccc1 (stereo not given) | -4.51% | –
CC(C)OC(=O)C(O)(c1ccc(Br)cc1)c1ccc(Br)cc1 | -7.97% | –
CCOP(=S)(OCC)OC(Cl)C(Cl)(Cl)Cl (stereo not given) | -3.95% | –
O=Cc1cccc(Oc2ccccc2)c1 | 2.38% | –
OC(c1ccc(Cl)cc1)(c1ccc(Cl)cc1)C(Cl)(Cl)Cl | -1.65% | –
